A selection: hits, their analogues and other compounds. The true share with any hit is near 3.9%.
esBAF inh: Bmi1 luciferase reporter increase in mESCs, primary screen, esBAF inhibitor project, mouse ES cells, Bmi1 luciferase knock-in, single point; 24 h; 100% = twice the neutral-well signal; reporter increase, % at 12.5 µM; hit rate 2% among 350,000; AID 602393, 2012; in the data active = activation above about 40%; inconclusive = no clear call, values can overlap the other calls;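 also: a rise in the Bmi1 reporter signal indicates esBAF inhibition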
HSF1 inhib: HSF1 inhibitors in luciferase reporter cells, primary screen, cell-based, NIH3T3, luminescence | AID 2098, 2009 | NIH3T3-HGL HSE-luciferase, MG132-induced, luminescence 8 h; stronger effect = lower value | hit rate 0.77% among 300,000 | activity change, negative = inhibition, % at 7.5 µM (by protocol);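 active = more than half of replicate wells show activity change below -50%, luminescence cut by over half; inconclusive = some wells, but at most half, below -50%; inactive = no replicate well below -50%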;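 also: luciferase reports HSF-1 transcriptional activity via heat shock element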
Wnt act: Wnt/beta-catenin pathway activators, primary screen, cell-based, plate reader, single point; Wnt/beta-catenin reporter cell assay, activator; activation, % at 9.35 µM; hit rate 1.2% among 300,000; AID 743398, 2014; in the data active = activation above about 30%, passing the limit was not always enough; inconclusive = no clear call, values can overlap the other calls
MITF TRPM1 HTS: activators of MITF-driven TRPM1 promoter reporter, primary screen, cell-based, SK-MEL-5, luciferase, single point; AID 588334, 2011; activation, % at 12.5 µM; hit rate 0.75% among 300,000; SK-MEL-5 TRPM1-promoter luciferase, 24 h; % of positive control, neutral wells = 0;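 active = mean activation of at least 80% with every replicate also reaching 80%; inconclusive = mean reaches 80% but some replicate falls short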
HSF-1 act: HSF-1 activators, primary screen, NIH3T3-HGL cells, MG132 stress, luminescence, single point; hit rate 1.7% among 300,000; activation, % at 9 µM; NIH3T3-HGL HSF-1 luciferase reporter, 8 h; 100% = twice DMSO control signal;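 active = mean replicate activation of at least 50% with a set share of replicates each reaching 50%; inconclusive = only one of those two conditions met; inactive = mean below 50% and too few replicates reaching it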
A number is an active result; - = inactive; ? = inconclusive; . = no result given.

SMILES	esBAF inh	HSF1 inhib	Wnt act	MITF TRPM1 HTS	HSF-1 act
COc1ccc(/C(N)=N/OC(=O)Cc2cccs2)cc1	60	-	-	?	-
Cc1ccc(C)c(OCc2cc(C(=O)N3C[C@@H](C)O[C@@H](C)C3)no2)c1	76	-	37	125	-
C[C@@H]1CN([C@H](C)CO)C(=O)c2cccc(NS(=O)(=O)c3ccccc3)c2O[C@H]1CN(C)S(=O)(=O)c1ccccc1	-	.	.	.	.
Cc1ccc(C(=O)Nc2ccc3nc(C)sc3c2)o1	?	.	-	.	.
C[C@H]1CN([C@@H](C)CO)C(=O)c2cc(NS(=O)(=O)c3ccccc3)ccc2O[C@H]1CN(C)C	-	.	.	.	.
O=[N+]([O-])c1cccc(-c2ccc(C(=S)N3CCOCC3)o2)c1	-	-	-	-	79
OC(c1ccc(F)c(F)c1)c1nc(-c2ccc3ccccc3c2)cs1 (stereo unspecified)	68	.	-	.	.
CC1=NNC(=O)C1CCC(=O)N/N=C/C(Br)=C/c1ccccc1 (stereo unspecified)	.	-	-	-	88
Brc1cccc(C=Nc2cccc3ncccc23)c1	.	-	-	.	-
COc1ccc(/C(N)=N/OC(=O)COc2ccccc2Cl)cc1	49	-	-	-	58
COc1cc(/C=N/NC(=O)c2ccncc2)ccc1OCC(=O)Nc1ccccc1	-	-	-	99.0	-
CN1/C(=C/C(=O)c2nc(S(C)(=O)=O)ncc2Cl)C(C)(C)c2ccccc21	.	-92	.	-	-
C[C@@H]1CN([C@@H](C)CO)S(=O)(=O)c2ccc(C#Cc3ccc(F)cc3)cc2O[C@@H]1CN(C)C	-	.	.	.	.
C=CCn1cnc2c(sc3nc(C)cc(C)c32)c1=O	.	-	-	.	-
CC(C)Cn1cnc2c(SCc3ccccc3)nc(N)nc21	75.7	.	-	-	.
COc1ccc(C2=Nc3ccccc3N(C(=O)Cc3cc(OC)cc(OC)c3)C2C(=O)NC(C)(C)C)cc1 (stereo unspecified)	.	.	-	.	.
C[C@@H]1CN([C@@H](C)CO)C(=O)CCCn2cc(nn2)CO[C@@H]1CN(C)Cc1ccc2cccnc2c1	-	.	.	.	.
COc1cccc(C(=O)Nc2ccc3c(c2)C(=O)N(C)C[C@@H](OC)[C@H](C)CN(C(C)=O)[C@@H](C)CO3)c1	-	.	.	.	.
COC(=O)[C@@H](NC(=O)NCCC1=CCCCC1)C(C)C	-	-	65.2	-	-
COc1ccc(N=Nc2ccc3ccccc3c2)c(O)c1	-	-	-	.	-
CC(C)c1ccc(C(O)Cc2nc3ccccc3n2C)cc1 (stereo unspecified)	.	-	-	.	-
COc1ccc(CNc2ccc(-c3ccccc3OC)nn2)cc1	-	-	.	.	-
c1ccc(N2CCN(c3nc4cc5c(cc4s3)OCO5)CC2)cc1	49	-	-	-	72
CCNc1c([N+](=O)[O-])c(=O)oc2ccccc12	.	-	-	-	-
Cc1ccc(-c2nn[nH]n2)o1	-	-58.0	.	.	-
SMILES	esBAF inh	HSF1 inhib	Wnt act	MITF TRPM1 HTS	HSF-1 act
CCOC(=O)c1ccc(NC(=O)Cn2nc(C)c3ccccc3c2=O)cc1	-	-	-	-	-
Cc1nn(CCCC(=O)NCc2ccc(Cl)cc2)c(C)c1[N+](=O)[O-]	.	-	-	-	-
CCn1nccc1C(=O)Nc1ccc(Cl)cn1	.	-	-	-	-
Cc1ccc(C(=O)Nc2ccc(SC(F)F)cc2)s1	.	-	-	83	-
O=S(=O)(Cc1noc(-c2ccccc2Cl)n1)c1ccccn1	44	-	40	?	61
Cc1ccc(N=C2NC(=O)/C(=C/c3cccn3C)S2)cc1	.	-	-	.	-
Cc1ccc2[nH]cc(CCNC(=O)CN3C(=O)c4ccccc4C3=O)c2c1	-	-	-	-	73
CCCNC(=O)Nc1ccc2c(c1)OC[C@@H](C)N(Cc1cccnc1)C[C@H](C)[C@H](OC)CN(C)C2=O	-	.	.	.	.
